# Some of the results follow. A call without a number means that no potency is given here. Results filed as inconclusive are left out. Active and inactive are the calls of the source. Calls follow the shape of the full dose curve.
# Target: Polyprotein P1234 (Chikungunya virus (strain S27-African prototype)) (UniProt Q8JUX6)
# Experiment: Selectivity profile for inhibitors of NSP2Pro chikungunya virus (CHIKV): Endogenous NS2/3 peptide Counterscreen (AID 1964103); also: nearly all actives have a fitted effect of over 55% in size
# Settings: Purified CHIKV nsP2 protease, endogenous NS2/3 peptide cleavage; series mostly up to 51 µM
# Excerpt: PI: Natalia J. Martinez Ph.D.
# National Center for Advancing Translational Sciences (NCATS),
# National Institute of Health (NIH), Rockville, Maryland
# Chikungunya virus (CHIKV) is a mosquito-borne RNA virus that has emerged as one of the most important global arboviral threats in the last decade. Although the first CHIKV vaccine has recently been FDA approved for use in healthy adults at increased risk, to date, there are no available antiviral drugs for CHIKV infection. CHIKV nsP2 protease plays a crucial role in the processing of the viral polypeptide precursor to release enzymes required for viral replication, thus making it a promising drug target for antiviral discovery. Here, we established a high-throughput pipeline to identify small molecule inhibitors of nsP2 proteolytic activity. The pipeline is composed of a suite of 1,536-well in vitro assays to support quantitative high-throughput (qHTS) screening campaigns. Specifically, we developed a fluorescence resonance energy transfer (FRET)-based assay using a fluorogenic peptide substrate encompassing an endogenous cleavage site and purified recombinant protease domain (nsP2pro). Using this assay, we interrogated ~37,000 small molecules, including those in drug repurposing libraries as well as chemically diverse and medicinal chemistry-friendly compounds. Hits were selected for follow-up validation against full-length nsP2 and an additional peptide. FRET-based 1,536-well assays for papain, hepatitis C virus NS3-4A, and human furin proteases were implemented to characterize compound selectivity. […] Novel compounds were identified to be potential nsP2 inhibitors and molecular docking analyses were performed to explain the binding mode of selected hits. In vitro antiviral activity was evaluated for a subset of compounds using a high-throughput CHIKV infection assay. To our knowledge, the pipeline presented here is unprecedented for CHIKV antiviral discovery research.
# PROTOCOL TABLE (as described by Inglese J, Shamu CE and Guy RK. 2007)
# SEQUENCE No. (e.g., 1, 2, 3, etc.); […] (e.g., Cells, Incubation, Reagent, etc.); VALUE; DESCRIPTION.
# 1; Control / Compound; 20 nL; Echo 655 acoustic dispenser, Greiner 1536-well solid bottom black plate.
# 2; Enzyme; 4 uL; BioRAPTR FRD liquid dispenser (Beckman Coulter).
# 3; Incubation; 15 min; room temperature.
# 4; Reagent; 4 uL; 2.5 uM endogenous NS2/3 peptide substrate.
# 5; Incubation; 1 hr; room temperature.
# 6; Detection; Fluorescence; WiewLux microplate reader (PerkinElmer), 525 nm excitation, 598/25 nm emission.
# NOTES (numbers refer to sequence numbers above).
# 1. Briefly, 20 nL DMSO, positive control ZnAc (20nM final concentration), and test compounds were transferred into a 1,536-well solid bottom black plate (789176-F, Greiner One) via Echo 655 acoustic dispenser (Beckman Coulter). For primary screens, compounds were tested at 7 concentrations, 1:3 dilution points ranging from 25 uM to 34 nM. Follow-up confirmatory screens were carried out at 11 concentrations, 1:3 dilution points from 25 uM to 0.42 nM.
# 2. Four uL nsP2pro enzyme mix (150 nM final concentration) in 10 mM Tris-HCl pH 8.0 with 0.01% Tween 20 assay buffer was dispensed into the plate using a BioRAPTR FRD liquid dispenser (Beckman Coulter).
# 3. The plate was incubated at room temperature (protected from light) for 15 min
# 4. Four microliter of endogenous NS2/3 peptide substrate (peptide 3: TMR-[…]/APSYR-K-QSY7; 2.5 uM final concentration) in assay buffer was added to the plate.
# 5. After 1 hour, plates were immediately read on a ViewLux high-throughput CCD imager (Exposure = 10 sec, Gain = High, Speed = Slow, Binning = 2X). The above assay was also incorporated in the NCATS HTS facility41, which allowed for robotic liquid and compound dispensing, microplate handling, and fluorescence reading.
# Inglese J, Shamu CE and Guy RK, Reporting data from high throughput screening of small molecule libraries, Nature Chemical Biology, 2007, 3(8): 438-441. doi.org/10.1038/nchembio0807-438.
# Potency is read from the fitted curve at half-maximal effect.
# Polyprotein P1234 (Chikungunya virus (strain S27-African prototype)), sequence (Q8JUX6 whole entry, looked up): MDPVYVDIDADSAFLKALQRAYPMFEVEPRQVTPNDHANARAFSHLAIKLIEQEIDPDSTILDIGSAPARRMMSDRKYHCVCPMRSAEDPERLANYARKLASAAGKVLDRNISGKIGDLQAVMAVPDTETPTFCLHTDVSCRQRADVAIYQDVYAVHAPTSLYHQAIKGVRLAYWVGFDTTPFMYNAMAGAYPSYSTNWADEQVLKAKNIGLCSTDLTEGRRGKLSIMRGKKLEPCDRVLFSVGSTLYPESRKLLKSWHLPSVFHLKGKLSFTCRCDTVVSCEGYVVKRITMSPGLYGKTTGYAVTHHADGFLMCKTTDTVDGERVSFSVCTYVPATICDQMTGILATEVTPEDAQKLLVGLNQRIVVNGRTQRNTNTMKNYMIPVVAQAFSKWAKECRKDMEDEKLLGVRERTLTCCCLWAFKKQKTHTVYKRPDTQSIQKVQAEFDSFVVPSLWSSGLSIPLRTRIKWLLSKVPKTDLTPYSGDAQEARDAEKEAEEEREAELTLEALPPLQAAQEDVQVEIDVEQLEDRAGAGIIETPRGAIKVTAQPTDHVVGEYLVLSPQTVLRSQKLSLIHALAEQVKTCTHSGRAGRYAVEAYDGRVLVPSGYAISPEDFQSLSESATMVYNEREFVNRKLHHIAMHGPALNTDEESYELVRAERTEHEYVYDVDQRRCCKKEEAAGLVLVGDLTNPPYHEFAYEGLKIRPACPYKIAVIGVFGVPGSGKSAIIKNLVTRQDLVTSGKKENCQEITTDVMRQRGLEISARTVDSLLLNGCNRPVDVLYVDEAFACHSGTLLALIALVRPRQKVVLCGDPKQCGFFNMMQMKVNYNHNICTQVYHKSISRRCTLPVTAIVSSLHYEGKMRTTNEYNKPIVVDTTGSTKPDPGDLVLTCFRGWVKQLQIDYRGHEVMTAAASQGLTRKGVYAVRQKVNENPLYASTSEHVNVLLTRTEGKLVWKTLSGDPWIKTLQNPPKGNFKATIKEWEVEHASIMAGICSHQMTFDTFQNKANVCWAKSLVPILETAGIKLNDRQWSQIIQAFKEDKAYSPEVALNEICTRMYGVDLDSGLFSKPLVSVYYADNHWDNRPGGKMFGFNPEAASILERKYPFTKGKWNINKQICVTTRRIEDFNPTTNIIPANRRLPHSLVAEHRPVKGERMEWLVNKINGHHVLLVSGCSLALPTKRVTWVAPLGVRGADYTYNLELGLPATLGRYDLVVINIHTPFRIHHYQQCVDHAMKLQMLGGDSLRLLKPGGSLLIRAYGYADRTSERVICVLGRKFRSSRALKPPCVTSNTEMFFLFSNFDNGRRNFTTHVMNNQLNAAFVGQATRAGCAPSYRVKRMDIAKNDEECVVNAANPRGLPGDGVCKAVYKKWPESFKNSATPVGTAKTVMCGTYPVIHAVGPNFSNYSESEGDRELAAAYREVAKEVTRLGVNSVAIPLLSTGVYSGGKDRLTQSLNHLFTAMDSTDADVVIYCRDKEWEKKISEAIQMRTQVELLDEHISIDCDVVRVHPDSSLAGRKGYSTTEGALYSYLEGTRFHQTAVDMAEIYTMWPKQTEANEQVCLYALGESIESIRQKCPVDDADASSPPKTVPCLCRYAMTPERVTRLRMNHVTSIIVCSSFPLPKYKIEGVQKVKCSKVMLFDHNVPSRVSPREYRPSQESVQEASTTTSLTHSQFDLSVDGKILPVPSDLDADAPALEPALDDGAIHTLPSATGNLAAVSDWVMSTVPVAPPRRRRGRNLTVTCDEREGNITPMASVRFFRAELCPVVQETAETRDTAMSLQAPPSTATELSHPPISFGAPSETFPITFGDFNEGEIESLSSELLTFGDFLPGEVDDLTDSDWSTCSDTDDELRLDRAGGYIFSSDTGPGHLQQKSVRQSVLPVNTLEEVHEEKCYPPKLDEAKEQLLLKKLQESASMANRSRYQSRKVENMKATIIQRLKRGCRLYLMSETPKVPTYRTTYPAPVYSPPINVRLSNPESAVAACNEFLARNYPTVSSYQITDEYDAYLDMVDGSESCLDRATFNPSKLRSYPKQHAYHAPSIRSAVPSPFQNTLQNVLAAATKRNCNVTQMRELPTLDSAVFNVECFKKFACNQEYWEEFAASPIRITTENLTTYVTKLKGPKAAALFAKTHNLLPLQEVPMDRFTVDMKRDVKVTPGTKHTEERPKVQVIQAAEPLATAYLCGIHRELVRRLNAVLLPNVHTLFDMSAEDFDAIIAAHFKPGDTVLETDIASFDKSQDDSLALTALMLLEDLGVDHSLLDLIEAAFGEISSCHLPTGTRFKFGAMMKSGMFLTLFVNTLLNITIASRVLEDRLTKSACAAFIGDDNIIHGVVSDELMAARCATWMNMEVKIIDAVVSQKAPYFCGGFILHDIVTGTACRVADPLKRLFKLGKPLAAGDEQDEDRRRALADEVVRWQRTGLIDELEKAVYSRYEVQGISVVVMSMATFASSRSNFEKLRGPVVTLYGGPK
row,Structure (SMILES),Potency
1,O=C(O)c1cccc(-n2[nH]c(-c3ccccc3)cc2=O)c1,inactive
2,CCOc1ccc(N(Cc2ccccc2)C(=O)c2nc(S(C)(=O)=O)ncc2Cl)cc1,4.61 µM (active)
3,CC1=C(/C=C/C(C)=C/C=C/C(C)=C/C=C/C=C(C)/C=C/C=C(C)/C=C/C2=C(C)CCCC2(C)C)C(C)(C)CCC1,inactive
4,CCOc1ccc(NC(=O)c2c(NC(=O)Cc3ccccc3)sc3c2CCC(C)C3)cc1 (stereo not given),13 µM (active)
5,C[C@@H]1C[C@@H](O)[C@@]23CO[C@]2(CO)C[C@@H](O)CC3[C@@]12CC(c1ccoc1)OC2=O (stereo not given in full),inactive
6,C[C@@H]1[C@H](O)[C@@H]2OC(=O)C3=C2[C@H](CCC3)[C@@]12C[C@@H](c1ccoc1)OC2=O,inactive
7,Cn1nnnc1Sc1ncnc2n[nH]c(-c3cccc(S(C)(=O)=O)c3)c12,4.47 µM (active)
8,CCOc1ccc(NC(=O)c2c(NC(=O)Cc3ccccc3)sc3c2CCCCC3)cc1,16.3 µM (active)
9,Cc1c(S(=O)(=O)O)oc2c1C(=O)C(=O)c1c-2ccc2c1CCCC2(C)C,inactive
10,CCC(C)C(=O)OC1C(C)C2(O)C(C=C(CO)CC3(O)C(=O)C(C)=CC32)C2C(C)(C)C12OC(=O)C(C)C (stereo not given),inactive
11,N#CSc1cc(SC#N)c(N)nc1N,0.206 µM (active)
12,CC(=O)N[C@@H](C(=O)O[C@H]1CCC(C)(C)[C@@H]2CCC3=C(COC3=O)[C@@]12C)C(C)C,inactive
13,CO[C@]1(NC(=O)CSC(F)F)C(=O)N2C(C(=O)O)=C(CSc3nnnn3CCO)CO[C@H]21,inactive
14,CCc1ccccc1NC(=O)c1cnn(-c2ccc(F)cc2)c1C1CCNCC1,inactive
15,Oc1ccc(OC2CCCCO2)cc1 (stereo not given),inactive

# Reference: PubChem BioAssay (NCATS)
